An excerpt weighted towards active compounds, which were near 11% of everything screened.
FLuc inh-1: blocks purified firefly luciferase enzyme activity; P08659; purified P. pyralis luciferase, luminescence, biochemical; Potency, µM (series often up to 115 µM), actives largely listed as inhibitors; actives 2.5% (n = 76,000); also: nearly all actives have a fitted effect of over 65% in size
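FLuc 10nM, D-luciferin 10uM, ATP 10uM, Mg acetate 10mM, Tris acetate pH 7.5, Tween/BSA; cpd qHTS; enzyme added last; CCD luminescence.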
HEK cytotox: cytotoxic compounds in HEK 293 cells; HEK 293 viability, ATP luminescence (CellTiter-Glo), 48-72 h; Potency, µM (highest dose often 115 µM), most hits filed as inhibitors; actives 6.6% (n = 94,000); also: nearly all actives have a fitted effect of over 60% in size
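Viability of HEK 293 cells, plated at 250 cells/well, was judged by cellular ATP after compound treatment for 48 or 72 hr. Luminescence was imaged 10 min after CellTiter-Glo addition at room temperature.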
hNpr1 antagonist: blocks ANP-stimulated signaling of human Npr1 receptor; HEK293 hNpr1 GloSensor cGMP, ANP-stimulated luminescence; Potency, µM (top dose mostly 46.3 µM), most hits filed as inhibitors; P16066; actives 1.6% (n = 76,000); calls by dose curve; also: nearly all actives have a fitted effect of over 60% in size
Target sequence (P16066 whole entry, looked up): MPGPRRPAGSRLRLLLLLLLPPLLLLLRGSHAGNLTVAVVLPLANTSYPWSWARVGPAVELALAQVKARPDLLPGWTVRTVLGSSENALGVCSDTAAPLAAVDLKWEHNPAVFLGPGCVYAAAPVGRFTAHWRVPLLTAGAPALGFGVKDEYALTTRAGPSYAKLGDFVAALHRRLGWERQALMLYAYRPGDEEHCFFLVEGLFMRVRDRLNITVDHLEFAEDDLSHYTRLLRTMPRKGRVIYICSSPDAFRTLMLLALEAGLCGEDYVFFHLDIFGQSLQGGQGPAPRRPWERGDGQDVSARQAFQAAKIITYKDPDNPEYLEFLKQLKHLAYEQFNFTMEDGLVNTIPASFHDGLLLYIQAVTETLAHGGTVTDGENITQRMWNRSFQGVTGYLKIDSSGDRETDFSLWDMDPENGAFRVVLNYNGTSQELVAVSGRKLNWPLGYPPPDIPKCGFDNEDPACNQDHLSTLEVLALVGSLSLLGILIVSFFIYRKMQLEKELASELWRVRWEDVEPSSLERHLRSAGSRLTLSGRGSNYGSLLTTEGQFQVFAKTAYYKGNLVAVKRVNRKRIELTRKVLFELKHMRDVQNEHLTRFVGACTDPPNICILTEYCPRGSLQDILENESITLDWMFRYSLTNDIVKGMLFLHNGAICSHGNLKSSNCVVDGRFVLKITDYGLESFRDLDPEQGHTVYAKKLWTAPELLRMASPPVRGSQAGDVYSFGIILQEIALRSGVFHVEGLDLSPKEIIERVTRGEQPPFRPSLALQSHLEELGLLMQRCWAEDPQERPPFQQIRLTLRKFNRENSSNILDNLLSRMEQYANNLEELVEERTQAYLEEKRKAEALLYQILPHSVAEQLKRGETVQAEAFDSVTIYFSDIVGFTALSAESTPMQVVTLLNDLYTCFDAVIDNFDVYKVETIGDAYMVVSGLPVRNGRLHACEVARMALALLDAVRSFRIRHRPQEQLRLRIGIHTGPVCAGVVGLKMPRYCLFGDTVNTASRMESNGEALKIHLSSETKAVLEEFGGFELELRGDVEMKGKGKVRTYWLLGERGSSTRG
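HEK293 cells stably expressing human Npr1 and cGMP GloSensor pGS-40F, loaded 2 h with 2% GloSensor reagent, given compound 30 min at room temperature. Luminescence read before and 20 min after 0.1 nM hNppA.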
NIH3T3 tox: kills NIH 3T3 cells. NIH 3T3 viability, CellTiter-Glo ATP luminescence, 48-72 h. Potency, µM (doses to about 96.7 µM), most hits filed as inhibitors. actives 4.3% (n = 94,000); also: nearly all actives have a fitted effect of over 55% in size
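ATP-dependent luminescence (CellTiter-Glo) served as the viability signal for NIH 3T3 cells treated with compound for 48 or 72 hr at 37 °C.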
FLuc SDR -ATP: firefly luciferase binding stabilization, ATP absent. actives 7.8% (n = 1,300). Potency, µM (series often up to 32.7 µM), hits mostly activators. shares compounds with FLuc inh-1. Purified FLuc-C-HiBiT, Nano-Glo HiBiT luminescence, no ATP; also: nearly all actives have a fitted effect of over 55% in size
FLuc SDR ATP: binders stabilizing firefly luciferase, plus ATP; purified FLuc-C-HiBiT + ATP, HiBiT complementation luminescence; shares compounds with FLuc inh-1; actives 8.7% (n = 1,300); Potency, µM (top dose mostly 32.7 µM), actives largely listed as activators; AID 1963319;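 also: signal reports ligand binding via conformational change of the enzyme rather than luciferase catalysis; nearly all actives have a fitted effect of over 55% in size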
FLuc inh-2: firefly luciferase enzyme inhibition. shares compounds with FLuc inh-1. purified FLuc-C-HiBiT enzyme, luciferin luminescence. Potency, µM (highest dose often 32.7 µM), hits mostly inhibitors. actives 42% (n = 1,300). AID 1963320; also: nearly all actives have a fitted effect of over 70% in size
Hits are given with their value; – = inactive; ? = inconclusive; · = no result given. Unless noted, calls follow the shape of the dose curve; as a rule, active = well fitted curve in the direction sought with a large enough effect; inconclusive = small, poorly fitted or top-dose-only effect, or another doubt; inactive = no such curve, though single readings can be large; an effect the other way counts as inactive or inconclusive.

SMILES	FLuc inh-1	HEK cytotox	hNpr1 antagonist	NIH3T3 tox	FLuc SDR -ATP	FLuc SDR ATP	FLuc inh-2
COc1ccc(-c2nc(N3CCOCC3)cc3c2CN(Cc2cnn(C)c2)C3=O)cn1	–	–	–	?	·	·	·
CCC1Oc2ccc(NC(=O)c3c(F)cccc3F)cc2CN(Cc2ccc3c(c2)OCO3)C1=O (stereo unspecified)	–	?	–	?	·	·	·
CCn1c(C2CCN(S(=O)(=O)c3ccc(C)cc3)CC2)nn(C)c1=O	·	–	·	–	·	·	·
CC(=O)N1CCNc2cc(-c3cccc(N4CCOCC4)c3)ncc2C1	·	·	·	·	–	–	?
Cc1ccc(-n2ncc3c(N4CCCCC4)nc(NCCCO)nc32)cc1	·	·	·	·	–	–	–
O=C(Nc1ccc(-c2nc3ccccc3s2)c(O)c1)c1ccccc1	·	·	·	·	–	–	–
Nc1nc2c([nH]c(=S)n2C2OC(CO)C(O)C2O)c(=O)[nH]1 (stereo unspecified)	·	·	·	·	–	–	2.5µM
CC(C)C(=O)N1CCCC1Cc1noc(Cc2ccccc2)n1 (stereo unspecified)	·	–	·	–	·	·	·
COc1ncccc1-c1cc(-c2c(C)noc2C)c2cncn2c1	–	?	–	?	·	·	·
Cc1ccccc1C(=O)N1CCCC(c2nn(-c3ccc(Cl)cc3)c(=O)[nH]2)C1 (stereo unspecified)	–	?	–	?	·	·	·
COc1cccc(CCNC(=O)c2ccc3nnc(C4CCOCC4)n3c2)c1	·	–	·	–	·	·	·
Cc1cccc(C(=O)Nc2ccc(-c3nc4ccccc4s3)cc2Cl)c1	·	·	·	·	–	–	–
Cc1nn(-c2ccc(C(F)(F)F)cc2)c(C)c1[C@@H]1C=C[C@@H](NC(=O)COCC(=O)O)C1	–	–	–	–	·	·	·
Cc1cccc(C(=O)Nc2ccc(-c3nnc4n3CCCC4)cc2)c1	–	?	–	–	·	·	·
Cc1cccc(C(=O)Nc2nc3c(s2)CCCC3)c1	·	·	·	·	?	?	2.48µM
COc1ccc2ccc(OCc3nc(C(=O)N4CCC(NC(C)=O)CC4)co3)cc2c1	–	?	–	?	·	·	·
COc1ccc(-c2cc(N3CCCN(C(=O)c4ccccc4Cl)CC3)n[nH]2)cc1	–	?	–	–	·	·	·
NC(=O)Cc1c[nH]c2ncc(-c3ccc(F)cc3)cc12	?	–	–	?	·	·	·
O=C(NCc1ccccn1)C1c2ccccc2C(=O)N(c2ccccc2)C12CCCCC2 (stereo unspecified)	–	?	–	?	·	·	·
CC(=O)N1CCNc2cc(-c3ccccc3F)ncc2C1	·	·	·	·	–	–	?
CNC(=O)CN1CCCC(N2CCN(c3ccccc3F)CC2)C1 (stereo unspecified)	–	–	–	–	·	·	·
O=C(c1nnn2cc(-c3ccccc3)[nH]c(=O)c12)N1CCN(C2CCCCC2)CC1	–	–	–	–	·	·	·
CN(C)C(=O)N1CCCC1C(=O)N1CCC(N2Cc3ccccc3C2=O)CC1 (stereo unspecified)	·	–	·	–	·	·	·
Clc1cccc(Nc2cc3c(cn2)CN(Cc2cccnc2)CCN3)c1	1.3µM	32µM	?	?	?	?	13µM
CC(C)c1ccc(C2=CC(c3ccc(C(C)C)cc3)n3nnnc3N2)cc1 (stereo unspecified)	·	·	·	·	–	–	–
SMILES	FLuc inh-1	HEK cytotox	hNpr1 antagonist	NIH3T3 tox	FLuc SDR -ATP	FLuc SDR ATP	FLuc inh-2
CC1CCN(C(=O)c2cc3c(s2)CCC(C(=O)O)C3)CC1 (stereo unspecified)	13µM	–	–	–	–	–	?
COc1cc(OC)cc(C(=O)Nc2ccc(-c3nc4ccccc4s3)c(C)c2)c1	·	·	·	·	–	–	–
COC(=O)c1c(-c2cccs2)csc1NC(=O)c1ccc(Br)cc1	·	·	·	·	–	–	11.1µM
COC(=O)c1c(-c2cccs2)csc1NC(=O)c1ccc(C)cc1	·	·	·	·	–	–	?
C=CCNC(=O)C(NC(=O)c1cccc(OC)c1)C1CCN(C(=O)c2cccc(C)c2)CC1 (stereo unspecified)	–	–	–	–	·	·	·
O=C(NCCc1ccc(Cl)cc1)C1CCc2nnc(C3CCN([S+](=O)([O-])c4ccccc4Cl)CC3)n21 (stereo unspecified)	·	–	·	?	·	·	·
O=C(Nc1cc(F)cc(F)c1)c1cnc(-c2ccc(F)cc2)nc1-c1ccncc1	?	22µM	?	20µM	·	·	·

Bioassay records from PubChem.
